# Results as given in the supplement of paper PMC10720658.
# ± gives the standard deviation of the averaged measurements.
# Tested on: AEK1 (Tb927.3.2440)
# Test: percent reduction in TR-FRET probe signal relative to DMSO control; higher = stronger displacement of ATP-site probe (binding)
# Settings: 1 µM; incubation time 1 h
row,SMILES,percent reduction in TR-FRET probe signal [%]
1,CC(C)(C)c1cc(C=C(C#N)C#N)cc(C(C)(C)C)c1O [Tyrphostin 9],15.1 ± 1.3
2,Cc1ccccc1-n1c(Cn2ncc3c(N)ncnc32)nc2cccc(C)c2c1=O,-5.42 ± 2.9
3,COc1ccc2c(c1)/C(=C/c1cnc[nH]1)C(=O)N2,-2.34 ± 5.7
4,C/C(O)=C(\C#N)C(=O)Nc1cc(Br)ccc1Br,-3.29 ± 1.9
5,O=c1[nH]c2ccc(Cl)cc2c(N[C@@H]2CN3CCC2CC3)c1-c1nc2ccccc2[nH]1,25.9 ± 11
6,CC(C)(C)c1cc(C=C(C#N)C#N)cc(Br)c1O,17.3 ± 12
7,CCN1CCN(C(=O)Cc2ccc(Nc3ncc(F)c(Nc4ccc(C(=O)Nc5ccccc5Cl)cc4)n3)cc2)CC1 [Aurora A Inhibitor I],24.1 ± 4.8
8,N#CC(C#N)=Cc1ccc(O)c(O)c1,7.98 ± 17
9,O=c1[nH]c2ccccc2n1C1CCN(Cc2ccc(-c3nc4cc5nc[nH]c5cc4nc3-c3ccccc3)cc2)CC1,-9.38 ± 1.6
10,COc1ccc(N(C(=O)Oc2c(C)cccc2C)c2ccnc(Nc3ccc(N4CCN(C)CC4)cc3)n2)c(OC)c1,12.5 ± 3.4
11,Cn1cc(C2=C(c3cn(C4CCN(Cc5ccccn5)CC4)c4ccccc34)C(=O)NC2=O)c2ccccc21,-6.77 ± 7.9
